An excerpt weighted towards active compounds, which were near 0.7% of everything screened.
FadD28 binding: blocks FadD28 binding to the bisubstrate probe; fluorescence polarization; inhibition, % at 12.5 µM; actives 0.22% (n = 360,000); AID 588549; in the data active = inhibition above about 8.5%, passing the limit was not always enough
DUSP3 inh: blocks human VHR1 dual specificity phosphatase. P51452. recombinant VHR phosphatase, pNPP absorbance. inhibition, % at 13.3 µM. actives 0.52% (n = 290,000); in the data active = inhibition above about 50%
Target sequence (P51452 whole entry, looked up): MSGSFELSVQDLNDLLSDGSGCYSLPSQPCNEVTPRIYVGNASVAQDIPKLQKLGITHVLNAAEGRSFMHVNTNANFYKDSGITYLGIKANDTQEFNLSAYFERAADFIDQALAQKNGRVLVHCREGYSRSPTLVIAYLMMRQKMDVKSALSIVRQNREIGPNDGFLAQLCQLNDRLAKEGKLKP
3CLpro inhibitor: SARS-CoV 3CLpro protease inhibition; P0C6X7; recombinant SARS-CoV 3CLpro, quenched FRET peptide cleavage; inhibition, % at 6 µM; actives 0.14% (n = 290,000); AID 1706; in the data active = inhibition above about 12%
Mtb hypoxia rep: reduces hypoxia-regulated biosensor signal in M. tuberculosis; AID 1159583; M. tuberculosis hypoxia-regulated fluorescent reporter, fluorescence; actives 0.1% (n = 300,000); fluorescence inhibition, % (test concentration not listed); in the data active = fluorescence inhibition mostly above about 23%, no sharp cut-off; inactive = mostly below about 17%
Mtb BioA inh: BioA (M. tuberculosis) enzyme inhibition; purified M. tuberculosis BioA enzyme, plate reader; inhibition, % at 9.99 µM; actives 0.096% (n = 360,000); in the data active = inhibition above about 40%
The depositor's hits bear a star; ? = inconclusive; · = not tested or not shown.

SMILES	FadD28 binding	DUSP3 inh	3CLpro inhibitor	Mtb hypoxia rep	Mtb BioA inh
O=C(NCCc1ccccc1)c1ccc2c(=O)[nH]c3c(C(=O)NCC4CCCO4)sc(=S)n3c2c1 (centres undefined)	61*	1	2	·	5
C=CCCC(=O)N1CCC(n2nccc2NC(=O)CCCc2ccccc2)CC1	-2	-9	3	4	0
CC1=NNC(=O)C1CCC(=O)NN=Cc1ccc(Cl)cc1Cl (centres undefined)	·	·	·	6	·
COc1ccc(OC)c(CCNC(=O)c2ccc3c(=O)[nH]c4c(C(=O)NC(C)C)sc(=S)n4c3c2)c1	?	-6	5	15	-1
CCOC(=O)C1(Cc2cccc(OC)c2)CCN(CC=Cc2ccc(OC)cc2)CC1	·	·	·	3	·
NC(=NOC(=O)c1cccc2ccccc12)c1ccc(Br)cc1	·	·	·	10	·
Cn1nccc1C(=O)Oc1ccc(C=NNC(=O)c2ccccc2O)cc1	·	·	·	9	·
CC(=C(CCO)SSCC1CCCO1)N(C=O)Cc1cnc(C)nc1N (centres undefined)	·	·	·	12	·
Cc1cccc(NC(=O)Cn2c(=O)n3nc(CCn4nc(C)cc4C)nc3c3ccccc32)c1	9.0*	35	1	1	1
O=C(Nc1nnc(-c2ccccc2Cl)o1)c1nc2ccccc2s1	-2	53*	0	7	0
Cc1cccc(NC(=O)CN2C(=O)S/C(=C\c3cc(C)n(C)c3C)C2=O)c1	34*	-11	-3	4	8
Cn1c(=O)c2c(nc(C=Cc3cccc(Cl)c3)n2C)n(C)c1=O	·	·	·	-5	·
CC(CC(=O)Nc1ccc2c(c1)OCCO2)=NNC(=O)COc1cccc(C)c1	·	·	·	6	·
O=c1[nH]c(C2CCN(S(=O)(=O)c3ccc(S(=O)(=O)NC4CC4)cc3)CC2)nc2c1nnn2Cc1ccc(F)cc1	-3	59*	6	-7	0
CCOc1ccc(N(CC(=O)Nc2ccccc2Cl)S(C)(=O)=O)cc1	-3	59*	1	-10	0
O=C1CCC=CCC(CC(=O)N(CCO)Cc2ccccc2)C(=O)N2CCCC2CO1 (centres undefined)	·	·	·	7	·
CN(C)CCCNc1ccc(-c2n[nH]c(=O)c3ccccc23)cc1[N+](=O)[O-]	-1	55*	-1	3	8
O=C(Cn1nnc2ccccc21)c1ccc([N+](=O)[O-])cc1	-2	3	5	6	·
O=C(NC(Cc1ccccc1)C(=O)O)C1CCN(S(=O)(=O)c2ccccc2C(F)(F)F)CC1 (centres undefined)	11*	-5	1	-7	6
CCN(CC)C(=O)C[n+]1cccc(C=NO)c1	·	·	·	5	·
Cc1ccccc1N(C(=O)Cc1ccsc1)C(C(=O)NC1CCCCC1)c1ccc(F)cc1 (centres undefined)	0	56*	-1	3	-1
COc1ccc(-c2noc(CCC(=O)NCCc3ccccc3)n2)cc1	0	·	1	10	-3
Cc1cccc(OCCC(=O)Nc2ccc(C)c(S(=O)(=O)N3CCCCC3)c2)c1	1	51*	11	·	-2
O=C(O)CC(C(=O)O)N1C(=O)/C(=C/C=C/c2ccco2)SC1=S (centres undefined)	?	54*	3	7	-1
COc1ccccc1CN1CC2CC(c3ccc4nsnc4c3)N3CCC[C@@]23C1=O (some centres undefined)	·	·	·	3	·
SMILES	FadD28 binding	DUSP3 inh	3CLpro inhibitor	Mtb hypoxia rep	Mtb BioA inh
O=C(CCc1ccc(S(=O)(=O)N2CCOCC2)cc1)NN=Cc1cccc(O)c1	·	·	·	-2	·
CC(=S)/C=C1\Sc2ccccc2N1C	-4	24	1	-4	0
O=C(CNC(=O)OCc1ccccc1)NC1CCCCCC1	-1	53*	-1	-16	-1
O=C(O)c1ccc(Nc2nc(-c3cc4ccccc4oc3=O)cs2)cc1O	30*	9	8	4	·
Cc1noc2c1C(c1ccc(N(C)C)cc1)C1=C(CC(C)(C)CC1=O)N2 (centres undefined)	-4	15	-1	0	1
COC(=O)c1ccc(C=Cc2c(-c3ccc(OC)cc3)sc3ccccc23)cc1	·	·	·	5	·
COc1ccc(N2CCN(C3CCCN(S(=O)(=O)c4ccc(C)cc4C)C3)CC2)cc1 (centres undefined)	-1	57*	-8	-1	-5
CSc1nnc(C(C)(C)C)c(=O)n1N=Cc1ccccc1	·	·	·	16	·
O=C1c2ccccc2C(=O)N1CCSc1ccccc1	1	55*	2	6	-1
Oc1c(Cl)cccc1Cc1cc(Cl)cc(Cl)c1O	12*	·	·	12	3
CCn1cc(C(=O)NNC(=O)c2ccc(Cl)cc2)c(=O)c2ccc(C)nc21	-4	52*	0	6	·
COc1ccccc1N(CC(=O)N1CCCCCC1)S(=O)(=O)c1ccc(C)cc1	1	50*	-3	-18	1
COc1ccc(NC(=S)N(C(C)C)C2CCN(C(C)C)CC2)cc1Cl	·	53*	-3	·	·
Oc1c(Cl)cc(Cl)cc1CN1CCN(Cc2ccccc2)CC1	-2	8	1	-1	0
COC(=O)[C@]1(Cc2ccccc2)N[C@H](CN(C)S(=O)(=O)c2ccc(-c3ccccc3)cc2)[C@@H]2C(=O)N(C)C(=O)[C@@H]21	11*	·	·	0	-1
CC1CC[C@@]2(O1)OC(CCO)CC(O)C2O (some centres undefined)	·	·	·	5	·
CC(=O)c1ccc(C(=O)N2CCC(CO)(Cc3cccc(C(F)(F)F)c3)CC2)cc1	-2	53*	1	0	·
O=C(O)CCCCCN1C(=O)C(=Cc2ccncc2)SC1=S	·	·	·	10	·
O=C(O)CN1C(=O)NC2(CCOc3ccccc32)C1=O (centres undefined)	-2	-11	-6	9	0
Cc1cccc(NC(=O)CN2C(=O)N/C(=C\c3ccccc3OCc3ccc(C(=O)O)cc3)C2=O)c1	42*	26	1	16	0
COc1ccc(C(=O)NN=Cc2ccoc2)cc1	·	·	·	13	·
Cc1c(C(=O)NCCO)sc2nc3n(c(=O)c12)CCC3	-1	31	-3	4	·
C=C(Br)CN1C(Cc2ccccc2)C(O)[C@@]23C=CC(CC2S1(=O)=O)O3 (some centres undefined)	·	·	·	-16	·
Brc1ccc(-c2csc(NNC3=NCCCCC3)n2)cc1	-1	10	5	5	-3
C#CCOCCOCCOCCNc1nc(N2CCN(C(=O)C(C)n3cc(CCCN=C(N)N)nn3)CC2)nc(N2CCN(C(=O)C(C(C)CC)n3cc(CCCCN)nn3)CC2)n1 (centres undefined)	·	·	·	10	·
Oc1c(Br)c(Br)c(Br)c(Br)c1Br	41*	·	·	·	3
CC(C)CSC1=NSC2=NC(=O)/C(=C\c3coc4ccccc4c3=O)C(=N)N12	14*	10	3	13	·
Cc1ccc(OCC(=O)N/N=C\c2c(C)[nH]n(-c3ccccc3)c2=O)c([N+](=O)[O-])c1	-3	56*	1	·	0
O=C1NN(c2cccc(Br)c2)C(=O)/C1=C/c1ccc(-c2cc([N+](=O)[O-])ccc2O)o1	3	91*	2	6	·
Cc1cc(C)cc(NC(=O)c2cc(C)nc3ccccc23)c1	-2	59*	-4	5	-1
